Structures are written as SMILES. “And” between values parts separate entries of the source, which are not always exact repeats. Equal values may be shown once. For part of these data: Potency and affinity values are given separately. The source made the active and inactive calls.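 Rule for the calls, unless noted: active = primary screen inhibitor hit that blocks the TRPC4 channel at some tested dose, yielding a dose curve; inactive = the rest.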

Among the data in PubChem BioAssay are activation, outcome and potentiation values, retold here.

Assay [1] concerns TRPC4 beta (transient receptor potential cation channel C4), mouse. As to the kind of experiment: activators of mouse TRPC4 channel, confirmation, cell-based, Fluo4 calcium, HEK293 TRPC4beta/mu-opioid, duplicates, 10 µM (AID 2426;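 active = fluorescence ratio normalized to control raised more than 50% in primary screen plus both repeat runs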;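 for activation: percent rise of integrated ratio over buffer wells lacking compound which define 0%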). The note with it: Fluo4 calcium fluorescence, at 10 µM; stronger effect = higher value.
For assay [2], the system named is transient receptor potential cation channel C4 beta (TRPC4), mouse. As to the kind of experiment: activators of mouse TRPC4 channel, confirmation, cell-based, second round, Fluo4, HEK293 TRPC4beta/mu-opioid, 1 µM (AID 2461;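 active = primary screen active and over 50% activation in each of two duplicate runs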;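 for activation: 0% = wells without test compound as baseline of integrated fluorescence ratio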). The note with it: Fluo4 calcium fluorescence, at 1 µM; stronger effect = higher value.
Assay [3] has as its system TRPC4 (transient receptor potential cation channel C4 beta), mouse. As to the kind of experiment: positive allosteric modulators of mouse TRPC4, confirmation, cell-based, second round, Fluo-4, HEK293 TRPC4beta/mu-opioid, 1 µM (AID 2554;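 active = primary screen hit whose fluorescence ratio, in both repeats, exceeds the weak agonist control mean by 3 SD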). The note with it: DAMGO EC20, Fluo-4 calcium flux, at 1 µM; stronger effect = higher value.
Assay [4] concerns TRPC4 beta (transient receptor potential cation channel C4), mouse. As to the kind of experiment: positive allosteric modulators of mouse TRPC4, confirmation, cell-based, Fluo-4, HEK293 TRPC4beta/mu-opioid (AID 2555;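 active = primary screen hit whose calcium fluorescence ratio, in both repeats, exceeds the weak agonist control mean by 3 SD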). The note with it: DAMGO EC20, Fluo-4 calcium flux, at 10 µM; stronger effect = higher value. A general note: Calcium flux is commonly read through the fluorescence of an indicator in the cells.

Assay [5] concerns the target Short transient receptor potential channel 4 (Mus musculus) (UniProt Q9QUQ5). As to the kind of experiment: inhibitors of mouse TRPC4 channel, confirmation, cell-based, Fluo4, HEK293 TRPC4beta/mu-opioid (AID 2636;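 active = calcium signal cut by more than 3 SD below the full-agonist control yet still positive, in both repeats and the earlier primary screen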). The note with it: DAMGO, Fluo4 calcium flux, at 10 µM; stronger effect = higher value.
Assay [6] has the same target. As to the kind of experiment: inhibitors of mouse TRPC4 channel, confirmation, cell-based, second round, Fluo4, HEK293 TRPC4beta/mu-opioid, 1 µM (AID 2637;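 active = calcium signal ratio cut to more than 3 SD under the fully stimulated control mean yet still positive, in both repeats and the primary screen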). The note with it: Fluo4 calcium flux, DAMGO, at 1 µM; stronger effect = higher value.
Assay [7] has the same target. As to the kind of experiment: TRPC4 positive allosteric modulators, dose response, cell-based, HEK293 TRPC4/mu-opioid, Fluo-4 calcium, EC20 DAMGO (AID 434941;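 active = earlier screen potentiator hit that boosts the TRPC4 ion channel at some dose, with a dose response; inactive = no potentiation, no dose response, or not a prior hit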;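 note: calcium entry triggered by an EC20 dose of DAMGO at the co-expressed mu-opioid receptor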).
Assay [8] has the same target. As to the kind of experiment: mouse TRPC4 channel inhibitors, dose response, cell-based, HEK293 TRPC4/mu-opioid, Fluo-4 calcium (AID 434942).
The target in assay [9] is Short transient receptor potential channel 6 (Mus musculus) (UniProt Q61143). As to the kind of experiment: inhibition of mouse TRPC6 channel, confirmation, selectivity assay for TRPC4 inhibitor project, cell-based, HEK293, membrane potential dye, duplicate (AID 434948;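 active = active in primary screen and both duplicates, each dropping signal beyond three positive-control SD with fluorescence still positive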). The note with it: HEK293 TRPC6, membrane potential dye fluorescence, at 10 µM, stimulated with maximal-effect acetylcholine; stronger effect = higher value.

Assay [10] has the same target. As to the kind of experiment: activation of mouse TRPC6 channel, confirmation, selectivity assay for TRPC4 activator project, cell-based, HEK293, membrane potential dye, duplicate (AID 434950;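 active = membrane potential signal rise above negative control mean plus 3 SD in both duplicates, also active in the earlier TRPC4 screen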;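 for activation: 0% = buffer only wells and 100% = acetylcholine maximal-effect wells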). The note with it: HEK293 TRPC6, membrane potential fluorescence, at 10 µM; stronger effect = higher value.
For assay [11] the target is unchanged. As to the kind of experiment: TRPC6 potentiation by TRPC4 potentiator hits, confirmation, selectivity assay for TRPC4 potentiator project, HEK293 cells, membrane potential dye, duplicate (AID 434952;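 active = compound raising the membrane signal above positive-control mean plus 3 SD in both repeats, and a primary screen hit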). The note with it: HEK293 TRPC6, membrane potential dye fluorescence, at 10 µM, maximal acetylcholine added after compound; stronger effect = higher value.
Assay [12] addresses Short transient receptor potential channel 4 (Mus musculus) (UniProt Q9QUQ5). As to the kind of experiment: calcium flux activators in TRPC4/5HT1a cells, counter-screen for TRPC4 activator project, cell-based, second counter screen, HEK293 TRPC4/5HT1a, Fluo-4 (AID 434977;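 active = calcium signal rise above buffer-control mean plus 5 SD in both duplicates, and also a hit in the primary screen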;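 for activation: plate controls were assay buffer for no effect and maximal serotonin response for full effect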). The note with it: Fluo-4 calcium flux, at 10 µM; stronger effect = higher value.
A short description of assay [13]: calcium flux inhibitors in TRPC4/5HT1a cells, confirmation, counter-screen for TRPC4 inhibitor project, cell-based, second counter screen, HEK293 TRPC4/5HT1a, Fluo-4 (AID 434978;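 active = primary screen active whose calcium signal fell more than 3 SD beyond the full-serotonin control mean in both duplicate plates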;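 note: serotonin given first at submaximal then at maximal dose after compound preincubation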). The note with it: Fluo-4 calcium flux, at 10 µM, serotonin added to trigger calcium flux; stronger effect = higher value.
Assay [14] deals with TRPC4 (mouse), co-expressed with 5HT1a in HEK293. As to the kind of experiment: calcium flux potentiators in TRPC4/5HT1a cells, confirmation, counter-screen for TRPC4 potentiator project, cell-based, second counter screen, HEK293 TRPC4/5HT1a, Fluo-4 (AID 434979;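 active = signal rise over 3 SD above mean of control wells given weak agonist, in both repeats and first screen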). The note with it: Fluo-4 calcium flux, at 10 µM, serotonin added at its EC20 dose; stronger effect = higher value.
The nature of assay [15]: calcium flux activation in mu-opioid HEK293 cells, confirmation, counter-screen for TRPC4 activator project, cell-based, HEK293 mu-opioid receptor line (AID 449723;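 active = hit in primary screen, with calcium signal over 5 SD above buffer well mean in both duplicates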;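 note: counter screen cells carry the mu-opioid receptor alone and lack TRPC4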). The note with it: Fluo-4 calcium fluorescence, at 10 µM; stronger effect = higher value.
Assay [16] can be described thus: calcium flux enhancement in mu-opioid HEK293 cells, confirmation, counter-screen for TRPC4 allosteric potentiator project, cell-based, HEK293 mu-opioid receptor line (AID 449724;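 active = calcium signal rise more than 3 SD above the low-dose agonist control mean, in both duplicate plates and the primary screen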;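 note: HEK293 cells carrying mu-opioid receptor only with no TRPC4 channel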). The note with it: Fluo-4 calcium flux, at 10 µM, compound added before EC20 DAMGO stimulus; stronger effect = higher value.

Sequence of Short transient receptor potential channel 6 (Mus musculus) (Q61143 whole entry, looked up): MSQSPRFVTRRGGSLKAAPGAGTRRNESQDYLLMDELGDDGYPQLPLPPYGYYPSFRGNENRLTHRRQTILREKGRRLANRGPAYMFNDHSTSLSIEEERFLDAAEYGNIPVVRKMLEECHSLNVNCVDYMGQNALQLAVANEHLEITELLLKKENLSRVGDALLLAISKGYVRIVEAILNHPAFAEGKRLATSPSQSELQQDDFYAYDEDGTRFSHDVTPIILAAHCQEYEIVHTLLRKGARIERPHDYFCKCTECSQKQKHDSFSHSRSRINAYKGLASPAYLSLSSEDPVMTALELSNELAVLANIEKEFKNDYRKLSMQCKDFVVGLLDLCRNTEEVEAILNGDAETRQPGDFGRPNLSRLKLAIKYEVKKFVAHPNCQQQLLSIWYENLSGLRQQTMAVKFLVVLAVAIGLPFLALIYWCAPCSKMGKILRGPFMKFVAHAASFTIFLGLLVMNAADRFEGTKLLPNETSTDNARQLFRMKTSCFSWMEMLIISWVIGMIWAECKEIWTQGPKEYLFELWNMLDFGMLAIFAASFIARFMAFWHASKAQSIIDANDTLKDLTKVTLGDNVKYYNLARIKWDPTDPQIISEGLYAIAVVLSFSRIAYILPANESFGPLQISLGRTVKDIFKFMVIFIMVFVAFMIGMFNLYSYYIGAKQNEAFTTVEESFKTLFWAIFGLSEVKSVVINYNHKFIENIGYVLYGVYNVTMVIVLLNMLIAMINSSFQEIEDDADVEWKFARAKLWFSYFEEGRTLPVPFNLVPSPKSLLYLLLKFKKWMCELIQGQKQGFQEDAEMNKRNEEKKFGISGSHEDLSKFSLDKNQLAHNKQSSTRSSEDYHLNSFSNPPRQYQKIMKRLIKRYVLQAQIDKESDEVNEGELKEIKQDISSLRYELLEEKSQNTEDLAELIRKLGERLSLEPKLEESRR
Sequence of Short transient receptor potential channel 4 (Mus musculus) (Q9QUQ5 whole entry, looked up): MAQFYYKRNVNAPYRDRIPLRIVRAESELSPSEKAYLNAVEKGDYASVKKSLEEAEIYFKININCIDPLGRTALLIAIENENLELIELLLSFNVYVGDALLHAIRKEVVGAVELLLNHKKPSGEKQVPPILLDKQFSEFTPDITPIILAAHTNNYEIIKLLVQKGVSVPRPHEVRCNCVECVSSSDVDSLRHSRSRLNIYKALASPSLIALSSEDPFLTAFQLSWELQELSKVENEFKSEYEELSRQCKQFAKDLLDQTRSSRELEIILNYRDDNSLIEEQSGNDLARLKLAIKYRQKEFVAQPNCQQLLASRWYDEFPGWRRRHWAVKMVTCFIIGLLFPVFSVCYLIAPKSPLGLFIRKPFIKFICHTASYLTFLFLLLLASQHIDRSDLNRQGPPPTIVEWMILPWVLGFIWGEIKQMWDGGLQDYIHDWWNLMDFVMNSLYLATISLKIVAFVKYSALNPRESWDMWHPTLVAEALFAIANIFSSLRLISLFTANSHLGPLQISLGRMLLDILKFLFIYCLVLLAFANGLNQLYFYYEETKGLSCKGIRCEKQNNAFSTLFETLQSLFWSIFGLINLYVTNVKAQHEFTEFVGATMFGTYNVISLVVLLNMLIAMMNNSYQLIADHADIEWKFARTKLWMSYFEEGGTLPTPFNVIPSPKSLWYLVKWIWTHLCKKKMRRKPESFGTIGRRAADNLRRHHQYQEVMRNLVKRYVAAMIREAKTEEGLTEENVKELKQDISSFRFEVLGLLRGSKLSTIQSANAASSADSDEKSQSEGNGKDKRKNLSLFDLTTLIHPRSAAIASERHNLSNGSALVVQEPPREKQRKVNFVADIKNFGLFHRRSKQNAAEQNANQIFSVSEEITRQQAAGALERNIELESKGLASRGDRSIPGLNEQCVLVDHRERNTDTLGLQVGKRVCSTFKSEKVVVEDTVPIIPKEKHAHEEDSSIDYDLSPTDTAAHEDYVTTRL

As to `CCN1CCN(c2ccc(S(=O)(=O)N3CCCCC3)cc2NC(=O)c2cccc(Cl)c2)CC1`, the activation is 63% (active) in assay [1] and 17.8% (active) in assay [12]. Further, the outcome in [2], in [5], in assay [6], in assay [7], in assay [8] and in assay [9] was inactive. The call in assay [10], in assay [11], in [13], in assay [15] and in assay [16] was inactive. The potentiation in assay [3] is 9% (active); in [4] it was 7% (active); in [14] it was 14.7% (active).

As for `COc1ccc(C(CNC(=O)CCOc2ccccc2)N(C)C)cc1` (stereo not given), the activation is 145% (active) in assay [1], 77% (active) in [2] and 45% (active) in assay [10]. In addition, the result in [3], in assay [4], in assay [5], in assay [6], in assay [7] and in assay [8] was inactive. Moreover, the compound was classed as inactive in assay [9], in [11], in assay [12], in [13], in assay [14] and in [15]. In [16], the result was inactive.

`COc1cccc(CN2CCNC(=O)C2CC(=O)N(C)CCc2ccccn2)c1OC` (stereo not given): the values for the activation in assay [1] and in assay [12] were 138% (active) and 52.1% (active), respectively. The result in assay [2], in [3], in [4], in assay [5], in assay [6] and in assay [7] was inactive. Besides, the outcome in [8], in assay [9], in [10], in [11], in [13] and in assay [14] was inactive. Moreover, the outcome in assay [15] and in [16] was inactive.

As to `COc1ccc(C(CNCC(O)COc2c(C)ccc(C)c2C)N(C)C)cc1` (stereo not given), the result in [1], in assay [2], in assay [3], in assay [4], in assay [5] and in assay [6] was inactive. Further, the outcome in [7], in [8], in assay [9], in assay [11], in assay [12] and in [13] was inactive. Moreover, the outcome in assay [14], in assay [15] and in assay [16] was inactive. Besides, the activation in assay [10] was 79% (active).

In the case of `CCN(Cc1ccccc1)S(=O)(=O)c1ccc(C(=O)N(CCCN(C)C)c2nc3c(F)cccc3s2)cc1`, in [1], the activation is 76% (active). In addition, the outcome in assay [2], in assay [3], in assay [4], in assay [5], in assay [6] and in assay [7] was inactive. The result in assay [8], in [9], in [10], in [11], in assay [12] and in [13] was inactive. For the same compound, the result in [14], in [15] and in [16] was inactive.

As for `CC(=O)OCC[N+](C)(C)C`, the activation in assay [1] is 128% (active) and 146% (active); in [2], 81% (active) and 93% (active); in assay [10], 91.5% (active) and 116% (active); in [12] it was 110% (active) and 105% (active); in assay [15] it was 101% (active) and 102% (active). Moreover, the outcome in assay [3], in assay [4], in assay [5], in assay [6], in assay [7] and in [8] was inactive. In addition, the compound was called inactive in assay [9], in [11], in assay [13], in [14] and in [16].

For the compound `Fc1ccc(-c2nn(-c3ccccc3)cc2CNCc2ccccc2)cc1`, the outcome in assay [1], in assay [2], in [3], in assay [4], in assay [5] and in assay [6] was inactive. The result in [7], in assay [8], in assay [9], in [10], in [11] and in [12] was inactive. In addition, the result in assay [13], in assay [14], in assay [15] and in assay [16] was inactive.

In the case of `Cc1c(Cl)cccc1NC(=S)NCC(c1cccnc1)N(C)C` (stereo not given), the result in assay [1], in assay [3], in [4], in assay [5], in assay [6] and in assay [7] was inactive. Moreover, the outcome in assay [8], in [9], in assay [11], in [12], in [13] and in assay [14] was inactive. For the same compound, the outcome in assay [15] and in assay [16] was inactive. Also, the activation was 103% (active) in assay [2] and 47.5% (active) in [10].

For `COc1ccccc1N1CCN(C(c2cccs2)C(C)NC(=O)c2ccco2)CC1` (stereo not given), the activation in assay [1] is 73% (active); in assay [10], 32% (active). For the same compound, the result in assay [2], in assay [3], in assay [4], in [5], in [6] and in assay [7] was inactive. Besides, the outcome in assay [8], in [9], in [11], in assay [12], in assay [13] and in assay [14] was inactive. The outcome in assay [15] and in assay [16] was inactive.

Regarding `Cc1csc2c(N3CCN(C(=O)Nc4ccccc4)CC3)ncnc12`, the activation in assay [1] is 99% (active); in [12] it was 48.3% (active). In addition, the result in [2], in assay [3], in assay [4], in [5], in assay [6] and in [7] was inactive. The outcome in assay [8], in assay [9], in assay [10], in [11], in assay [13] and in [14] was inactive. For the same compound, the result in assay [15] and in [16] was inactive.

`CN(C)C(CNC(=O)NC1CCCCC1)c1cccnc1` (stereo not given): the activation in assay [1] was 79% (active); in assay [2] it was 98% (active); in assay [10] it was 29.5% (active). Further, the result in [3], in assay [4], in [5], in assay [6], in [7] and in assay [8] was inactive. Moreover, the compound was classed as inactive in [9], in [11], in assay [12], in assay [13], in assay [14] and in assay [15]. For the same compound, the result in assay [16] was inactive.

Consider `CCn1cc(CNCc2cn(-c3ccccc3C)nc2-c2ccc(OC)c(F)c2)cn1`, for which the activation in assay [1] is 163% (active); in assay [2], 74% (active). Moreover, the result in [3], in assay [4], in assay [5], in assay [6], in assay [7] and in assay [8] was inactive. The compound was called inactive in [9], in assay [10], in assay [11], in assay [12], in assay [13] and in assay [14]. Besides, the outcome in assay [15] and in assay [16] was inactive.

Consider `CN1CCC(=O)N([C@H](CSc2ccc(Br)cc2)Cc2ccccc2)CC1`, for which the result in assay [1], in assay [2], in [3], in assay [4], in assay [5] and in assay [6] was inactive. For the same compound, the outcome in [7], in assay [8], in assay [9], in [11], in assay [12] and in assay [13] was inactive. The outcome in assay [14], in [15] and in assay [16] was inactive. Moreover, in [10], the activation is 33% (active).

Regarding `Cc1ccc(-n2cc(CNC(C)c3cnn(C)c3C)c(-c3ccc(F)cc3)n2)cc1` (stereo not given), the activation in [1] is 195% (active); in assay [2] it was 86% (active); in [10], 30.5% (active). Moreover, the outcome in assay [3], in assay [4], in [5], in assay [6], in assay [7] and in assay [8] was inactive. The compound was classed as inactive in assay [9], in assay [11], in assay [12], in [13], in [14] and in assay [15]. Moreover, the outcome in [16] was inactive.

Regarding `CCCCCc1c(O)nc(SCCN(C)C)[nH]c1=O`, the figures for the activation in assay [1] and in assay [12] were 63% (active) and 15.6% (active), respectively. In addition, the result in [2], in assay [3], in assay [4], in assay [5], in assay [6] and in [7] was inactive. Besides, the outcome in assay [8], in assay [9], in assay [10], in assay [11], in assay [13] and in [14] was inactive. Also, the outcome in [15] and in [16] was inactive.
